Results taken from the supplement of paper PMC9492666.
Counter-ions that a name gives are not always drawn.

What follows are molecules tested on HCC1937 (assay: relative cell viability, compound alone, vs DMSO (fraction of DMSO control); higher = less growth inhibition). Settings: 72 h.
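Also: viability read out with the CCK-8 kit in 96-well plates, screening a set of 303 compounds acting on lipid metabolism targets.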

First: CCCCCCCCCCCCC/C=C/[C@@H](O)[C@@H](N)CO
Second: CCCCCCS(=O)(=O)NC(=O)c1ccc(CSCc2ccc(-c3ccccc3)cc2)cc1
The relative cell viability of the first is lower: 0.331 for the first, 0.938 for the second.

Compared with `Cc1cc([N+](=O)[O-])ccc1NS(=O)(=O)c1cc(Cl)ccc1Cl`, `COC(=O)c1cc(Cl)c(O)c(S(=O)(=O)Nc2cc(-c3ccccc3)c(F)cc2F)c1` is higher in relative cell viability: 0.579 for the first, 0.737 for the second.

Going from `C=C(C)[C@@H]1CC[C@]2(C)CC[C@]3(C)[C@H](CC[C@@H]4[C@@]5(C)CCC(=O)C(C)(C)[C@@H]5CC[C@]43C)[C@@H]12` to `CC(C)=CCC[C@](C)(O)[C@H]1CC[C@]2(C)[C@@H]1[C@H](O)C[C@@H]1[C@@]3(C)CC[C@H](O)C(C)(C)[C@@H]3[C@@H](O)C[C@]12C` [(20S)-Protopanaxatriol], the relative cell viability rises from 1.04 to 1.24.

Going from `c1cc(-c2cnn3cc(-c4ccc(OCCN5CCCCC5)cc4)cnc23)ccn1` [Dorsomorphin dihydrochloride] to `CCCc1cc(-c2nc(-c3ccc(C)cc3)cs2)ccn1` [Fatostatin], the relative cell viability rises from 0.138 to 0.733.

Going from `Oc1ccc(/C=C/c2cc(O)cc(O)c2)cc1` [Resveratrol] to `OC[C@H]1O[C@@H](Oc2cc(O)cc(/C=C/c3ccc(O)cc3)c2)[C@H](O)[C@@H](O)[C@@H]1O` [Polydatin], the relative cell viability rises from 0.67 to 1.07.

First: O=C(c1c2ccccc2cc2ccccc12)N1CCC(N2CCC[C@@H](C(=O)N3CCOCC3)C2)CC1
Second: CCOc1cc(CC(=O)N[C@@H](CC(C)C)c2ccccc2N2CCCCC2)ccc1C(=O)O [Repaglinide]
The relative cell viability of the first is lower: 0.763 for the first, 1.02 for the second.

First: CC(=O)c1c(C)cc2cccc(O)c2c1O [Nepodin]
Second: O=C(O)C(O)Cc1ccc(O)c(O)c1 (stereo not drawn) [Sodium Danshensu]
The relative cell viability of the first is higher: 0.75 for the first, 0.718 for the second.

Going from `O=c1c(-c2ccc(O)cc2)coc2cc(O)ccc12` [Daidzein] to `COc1ccc(-c2coc3cc(O)cc(O)c3c2=O)cc1` [Biochanin A], the relative cell viability falls from 1.13 to 0.813.

Compared with `COc1cccc(-n2c(=O)[nH]c3cc(Cl)n(-c4ccc(-c5cccc(OC)c5O)cc4)c3c2=O)c1`, `O=C(O)c1cccc(N=Nc2c(O)[nH]c3ccc(S(=O)(=O)NCc4ccc(F)cc4)cc23)c1` is higher in relative cell viability: 0.835 for the first, 0.885 for the second.

Going from `NC(=O)c1cnccn1` [Pyrazinamide] to `C[C@@H]1OCC2(CCN(c3cnc(Sc4ccnc(N)c4Cl)c(N)n3)CC2)[C@@H]1N`, the relative cell viability rises from 0.654 to 0.896.

First: CCOC(=O)C(C)(C)Oc1ccc(Cl)cc1 [Clofibrate]
Second: CC(C)(Oc1ccc(C(=O)c2ccc(Cl)cc2)cc1)C(=O)O [Choline Fenofibrate]
The relative cell viability of the first is higher: 1.15 for the first, 0.928 for the second.

Compared with `CN(C)C(=O)Nc1cccc(-c2ccc(N(C)C)cc2)c1` [Atglistatin], `NC(=O)c1cccc(-c2cccc(OC(=O)NC3CCCCC3)c2)c1` is higher in relative cell viability: 0.661 for the first, 0.822 for the second.

First: CC1CC(OC(=O)C(O)c2ccccc2)CC(C)(C)C1 (stereo not drawn) [Cyclandelate]
Second: CC1=C(C)C(=O)C(C(CCCCCC(=O)O)c2ccccc2)=C(C)C1=O (stereo not drawn) [Seratrodast]
The relative cell viability of the first is lower: 1.21 for the first, 1.37 for the second.

First: Cc1c(C(=O)Nc2ccc(CO)cc2)nnn1Cc1ccc(Cl)c(Cl)c1
Second: Cn1nc(C(=O)N(Cc2ccccc2)Cc2ccc(C(=O)O)cc2)c2c1-c1cc(Cl)ccc1OC2 [Nidufexor]
The relative cell viability of the first is higher: 0.975 for the first, 0.937 for the second.

Going from `CC(C)Cc1ccc([C@H](C)C(=O)O)cc1` [Dexibuprofen] to `COc1c(/C=C/C(=O)c2ccc(O)cc2)ccc(O)c1CC=C(C)C`, the relative cell viability falls from 1.36 to 1.06.

First: C=C[C@H]1CN2CC[C@H]1C[C@@H]2[C@@H](O)c1ccnc2ccc(OC)cc12 [Quinidine sulfate]
Second: O=C(O)c1cc2c(Cl)c(N3CCN(S(=O)(=O)c4c(Cl)cccc4Cl)CC3)ccc2o1 [Vonafexor]
The relative cell viability of the first is lower: 0.803 for the first, 1.16 for the second.

Going from `C=C1C[C@]2(O)O[C@@]3(CC2=C(C)C)[C@@H](C)CC[C@@H]13` [Isocurcumenol] to `CCC(=O)O[C@]1(C(=O)SCF)[C@H](C)C[C@H]2[C@@H]3C[C@H](F)C4=CC(=O)C=C[C@]4(C)[C@@]3(F)[C@@H](O)C[C@@]21C` [Fluticasone propionate], the relative cell viability rises from 0.933 to 1.34.

Compared with `CN(CCOc1ccc(CC2SC(=O)NC2=O)cc1)c1ccccn1` (stereo not drawn) [Rosiglitazone], `CCCc1cc(-c2nc(-c3ccc(NS(C)(=O)=O)cc3)cs2)ccn1` is lower in relative cell viability: 1.43 for the first, 0.669 for the second.

First: C[C@H](CCOc1cccc(CC(=O)O)c1)N(Cc1cccc(C(F)(F)F)c1Cl)CC(c1ccccc1)c1ccccc1 [RGX-104 free Acid]
Second: Cc1cc(C)c(S(=O)(=O)Nc2cccc(C(F)(F)F)c2)c(C)c1
The relative cell viability of the first is lower: 0.613 for the first, 1.12 for the second.

Work on `CN(C(=O)n1cnc(-c2ccc[n+]([O-])c2)c1)C1CCCCC1` yielded a relative cell viability of 0.65.

What follows are molecules tested on MDA-MB-231 in the same assay as above. Settings: 72 h.

Compared with `CCCCCCCCCCCCC/C=C/[C@@H](O)[C@@H](N)CO`, `CCCCCCS(=O)(=O)NC(=O)c1ccc(CSCc2ccc(-c3ccccc3)cc2)cc1` is higher in relative cell viability: 0.792 for the first, 0.91 for the second.

First: Cc1cc([N+](=O)[O-])ccc1NS(=O)(=O)c1cc(Cl)ccc1Cl
Second: COC(=O)c1cc(Cl)c(O)c(S(=O)(=O)Nc2cc(-c3ccccc3)c(F)cc2F)c1
The relative cell viability of the first is lower: 0.795 for the first, 0.833 for the second.

Compared with `C=C(C)[C@@H]1CC[C@]2(C)CC[C@]3(C)[C@H](CC[C@@H]4[C@@]5(C)CCC(=O)C(C)(C)[C@@H]5CC[C@]43C)[C@@H]12`, `CC(C)=CCC[C@](C)(O)[C@H]1CC[C@]2(C)[C@@H]1[C@H](O)C[C@@H]1[C@@]3(C)CC[C@H](O)C(C)(C)[C@@H]3[C@@H](O)C[C@]12C` [(20S)-Protopanaxatriol] is lower in relative cell viability: 1.08 for the first, 1 for the second.

Going from `c1cc(-c2cnn3cc(-c4ccc(OCCN5CCCCC5)cc4)cnc23)ccn1` [Dorsomorphin dihydrochloride] to `CCCc1cc(-c2nc(-c3ccc(C)cc3)cs2)ccn1` [Fatostatin], the relative cell viability rises from 0.301 to 0.745.

Compared with `Oc1ccc(/C=C/c2cc(O)cc(O)c2)cc1` [Resveratrol], `OC[C@H]1O[C@@H](Oc2cc(O)cc(/C=C/c3ccc(O)cc3)c2)[C@H](O)[C@@H](O)[C@@H]1O` [Polydatin] is higher in relative cell viability: 0.755 for the first, 0.871 for the second.

Compared with `O=C(c1c2ccccc2cc2ccccc12)N1CCC(N2CCC[C@@H](C(=O)N3CCOCC3)C2)CC1`, `CCOc1cc(CC(=O)N[C@@H](CC(C)C)c2ccccc2N2CCCCC2)ccc1C(=O)O` [Repaglinide] is higher in relative cell viability: 0.836 for the first, 0.938 for the second.

First: CC(=O)c1c(C)cc2cccc(O)c2c1O [Nepodin]
Second: O=C(O)C(O)Cc1ccc(O)c(O)c1 (stereo not drawn) [Sodium Danshensu]
The relative cell viability of the first is lower: 0.797 for the first, 0.818 for the second.

Compared with `O=c1c(-c2ccc(O)cc2)coc2cc(O)ccc12` [Daidzein], `COc1ccc(-c2coc3cc(O)cc(O)c3c2=O)cc1` [Biochanin A] is lower in relative cell viability: 0.863 for the first, 0.729 for the second.

Going from `COc1cccc(-n2c(=O)[nH]c3cc(Cl)n(-c4ccc(-c5cccc(OC)c5O)cc4)c3c2=O)c1` to `O=C(O)c1cccc(N=Nc2c(O)[nH]c3ccc(S(=O)(=O)NCc4ccc(F)cc4)cc23)c1`, the relative cell viability rises from 0.903 to 0.938.

First: NC(=O)c1cnccn1 [Pyrazinamide]
Second: C[C@@H]1OCC2(CCN(c3cnc(Sc4ccnc(N)c4Cl)c(N)n3)CC2)[C@@H]1N
The relative cell viability of the first is lower: 0.841 for the first, 0.996 for the second.

Going from `CCOC(=O)C(C)(C)Oc1ccc(Cl)cc1` [Clofibrate] to `CC(C)(Oc1ccc(C(=O)c2ccc(Cl)cc2)cc1)C(=O)O` [Choline Fenofibrate], the relative cell viability rises from 0.9 to 1.07.

Compared with `CN(C)C(=O)Nc1cccc(-c2ccc(N(C)C)cc2)c1` [Atglistatin], `NC(=O)c1cccc(-c2cccc(OC(=O)NC3CCCCC3)c2)c1` is higher in relative cell viability: 0.83 for the first, 1.02 for the second.

Compared with `CC1CC(OC(=O)C(O)c2ccccc2)CC(C)(C)C1` (stereo not drawn) [Cyclandelate], `CC1=C(C)C(=O)C(C(CCCCCC(=O)O)c2ccccc2)=C(C)C1=O` (stereo not drawn) [Seratrodast] is lower in relative cell viability: 0.825 for the first, 0.809 for the second.

Going from `Cc1c(C(=O)Nc2ccc(CO)cc2)nnn1Cc1ccc(Cl)c(Cl)c1` to `Cn1nc(C(=O)N(Cc2ccccc2)Cc2ccc(C(=O)O)cc2)c2c1-c1cc(Cl)ccc1OC2` [Nidufexor], the relative cell viability falls from 0.95 to 0.932.

First: CC(C)Cc1ccc([C@H](C)C(=O)O)cc1 [Dexibuprofen]
Second: COc1c(/C=C/C(=O)c2ccc(O)cc2)ccc(O)c1CC=C(C)C
The relative cell viability of the first is higher: 0.905 for the first, 0.885 for the second.

Going from `C=C[C@H]1CN2CC[C@H]1C[C@@H]2[C@@H](O)c1ccnc2ccc(OC)cc12` [Quinidine sulfate] to `O=C(O)c1cc2c(Cl)c(N3CCN(S(=O)(=O)c4c(Cl)cccc4Cl)CC3)ccc2o1` [Vonafexor], the relative cell viability rises from 1.02 to 1.16.

Going from `C=C1C[C@]2(O)O[C@@]3(CC2=C(C)C)[C@@H](C)CC[C@@H]13` [Isocurcumenol] to `CCC(=O)O[C@]1(C(=O)SCF)[C@H](C)C[C@H]2[C@@H]3C[C@H](F)C4=CC(=O)C=C[C@]4(C)[C@@]3(F)[C@@H](O)C[C@@]21C` [Fluticasone propionate], the relative cell viability falls from 0.92 to 0.813.

First: CN(CCOc1ccc(CC2SC(=O)NC2=O)cc1)c1ccccn1 (stereo not drawn) [Rosiglitazone]
Second: CCCc1cc(-c2nc(-c3ccc(NS(C)(=O)=O)cc3)cs2)ccn1
The relative cell viability of the first is higher: 0.969 for the first, 0.926 for the second.

Going from `C[C@H](CCOc1cccc(CC(=O)O)c1)N(Cc1cccc(C(F)(F)F)c1Cl)CC(c1ccccc1)c1ccccc1` [RGX-104 free Acid] to `Cc1cc(C)c(S(=O)(=O)Nc2cccc(C(F)(F)F)c2)c(C)c1`, the relative cell viability rises from 0.863 to 1.18.

With `CN(C(=O)n1cnc(-c2ccc[n+]([O-])c2)c1)C1CCCCC1` the relative cell viability was 0.934.
